Article PMC4552634, “A New Set of Chemical Starting Points with Plasmodium falciparum Transmission-Blocking Potential for Antimalarial Drug Discovery” (PLoS ONE, 2015)
Screen size: about 13,000 compounds; about 3,200 (25%) showed an effect of 50% or more. This is one part of the list.

These compounds were tested on P. falciparum stage V gametocytes. Conditions: 48 h, 5 µM; inhibitor.
Parameters: BacTiter-Glo ATP luminescence viability of purified stage V gametocytes in 384-well plates, per cent inhibition versus DMSO

| Structure (SMILES) | % Inhibition [%] |
| --- | --- |
| CC[C@H]1CN2CC[C@H]1C[C@H]2[C@H](O)c1cc(-c2ccc(Cl)c(Cl)c2)nc2ccc(OC)cc12 [TCMDC-141216] | 98.02 |
| Cc1c(NCCCNCc2cc(Cl)cc(Cl)c2Cl)[nH]c2ccccc2c1=O [TCMDC-139498] | -59.03 |
| CCN(CC)CCCN(CCCN(CC)CC)c1cc(C)nc(Nc2ccc3cc(Br)ccc3c2)n1 [TCMDC-137611] | 92.7 |
| CO/C(=C\C=C\c1cc2cc(Cl)c(Cl)cc2[nH]1)C(=O)NC1CCN(CCOc2ccccc2)CC1 [TCMDC-139454] | 27.46 |
| FC(F)(F)c1ccc2nccc(NN=Cc3cccnc3)c2c1 [TCMDC-142021] | -27.85 |
| Cn1nc(-c2ccc(S(=O)(=O)N3CCC(CN4CCC(c5c[nH]c6ccccc56)CC4)CC3)s2)cc1C(F)(F)F [TCMDC-140171] | 114.8 |
| COc1ccc2nc(C)cc(Nc3ccc(N4CCN(C)CC4)cc3)c2c1 [TCMDC-125813] | 1.536 |
| CN(C)c1ccc(-c2csc(C(=O)NC3CCCCN(Cc4ccc(C(C)(C)C)cc4)C3)c2)cc1 (stereo not drawn) [TCMDC-134470] | 63.14 |
| CN1CCN(Cc2cc3cc(NC(=O)/C=C/c4cccc(Cl)c4)ccc3s2)CC1 [TCMDC-135630] | -63.97 |
| COc1ccc(Cl)cc1N1CCN(CCCNC(=O)c2ccc(-c3nc4cc5ccccc5cc4[nH]3)c(F)c2)CC1 [TCMDC-140099] | 14.17 |
| CO/C(=C\C=C\c1cc2cc(Cl)c(Cl)cc2[nH]1)C(=O)NCCCN1CC(C)N(C)CC1C (stereo not drawn) [TCMDC-139044] | -57.76 |
| Cn1c(=O)c(-c2c(Cl)cccc2Cl)cc2cnc(Nc3ccc(N4CCOCC4)cc3)nc21 [TCMDC-137156] | -23.94 |
| CC(=O)Oc1cc(C)ccc1C1CCN(CCCCNC(=O)c2ccc(-c3ccc(C(F)(F)F)cc3)cc2)CC1 [TCMDC-138626] | 28.6 |
| Cc1cc(N(C)C2CCN(C)CC2)nc(Nc2ccc(Cl)cc2)n1 [TCMDC-132418] | 22.03 |
| COc1ccc(NC(=O)/C=C/c2ccccc2Cl)cc1OCCN1CCC(N(C)C)CC1 [TCMDC-140755] | 36.26 |
| O=C(Nc1ccc(OC2CCN(Cc3ccco3)C2)c(Cl)c1)c1ccc2ncccc2c1 (stereo not drawn) [TCMDC-133987] | 24.52 |
| Cc1noc(C)c1-c1ccc2c(Nc3ccc(C#N)cc3)c(C(N)=O)cnc2c1 [TCMDC-136029] | 27.78 |
| CC(=O)C1(c2ccccc2)CCN(CCC2(c3ccc(Cl)c(Cl)c3)CN(C(=O)c3cccc(Cl)c3)CCO2)CC1 (stereo not drawn) [TCMDC-135347] | -30.91 |
| COc1csc2cc(Br)ccc12 [TCMDC-139000] | 9.347 |
| CN1CCC(C(=O)N(Cc2ccc(-c3ccc(CNCCc4ccc(S(C)(=O)=O)cc4)cn3)cc2)Cc2cccc(F)c2)CC1 [TCMDC-141507] | 85.53 |
| CCCCCOc1c(CCC)cc(Cc2cnc(N)nc2N)cc1CCC [TCMDC-137287] | -6.135 |
| O=C(Nc1ccc(-c2nc3ccccc3[nH]2)cc1)c1cccc(S(=O)(=O)N2CCCC2)c1 [TCMDC-125262] | -9.526 |

| Structure (SMILES) | % Inhibition [%] |
| --- | --- |
| CCOC(=O)[C@H](Cc1cc([N+](=O)[O-])c(Oc2ccc(OC)c(Cc3ccc(OC)c(C(C)C)c3)c2)c([N+](=O)[O-])c1)NC(=O)C(F)(F)F [TCMDC-139398] | 36.25 |
| O=C(Nc1ccc(Cl)cc1)c1cc(Cl)cc2[nH]c(C(F)(F)F)nc12 [TCMDC-141586] | 55.63 |
| COC(=O)c1ccc2c(c1)nc(Nc1cccc(F)c1)n2CC(O)c1ccccn1 (centres unmarked) [TCMDC-138586] | -5.24 |
| O=C(O)c1ccc(-c2c[nH]c3ncc(-c4ccc(Cl)cc4)cc23)cc1 [TCMDC-135860] | 22.96 |
| COc1ccc(CCNC(=O)c2ccccc2O)cc1-c1ccc(C(C)(C)C)cc1 [TCMDC-136182] | 40.5 |
| Oc1ccc(CCNc2nc(NCc3ccccc3-c3ccc(C(F)(F)F)cc3)nc(NC3CCNCC3)n2)cc1 [TCMDC-133387] | 26.8 |
| O=C(c1ccccc1)N(Cc1ccccc1-c1ccc(CNCCc2ccccc2)cc1)C1CCN(Cc2ccccc2)CC1 [TCMDC-140531] | 62.45 |
| CC(C)(C)c1ccc2oc(=O)n(C3CCN(C(=O)c4ccc([N+](=O)[O-])o4)CC3)c2c1 [TCMDC-124798] | 106.6 |
| CC(C)(C)c1ccc2nccc(Nc3cccc(O)c3)c2c1 [TCMDC-138884] | 71.55 |
| CCNc1cc(C(=O)N[C@@H](Cc2ccccc2)[C@H](O)CNCCc2ccccc2)cc(N2CCCCS2(=O)=O)c1 [TCMDC-135171] | -2.363 |
| CC(C)NCc1cccc(-c2ccc(-c3nc4ccccc4[nH]3)cc2)c1 [TCMDC-132746] | 23.3 |
| Cc1cc(Nc2cccc(C#N)c2)nc(Nc2ccccc2C)n1 [TCMDC-133471] | -8.734 |
| COc1ccc(-c2ccc(NC(=O)c3ccccc3)cc2)cc1CN1CCCN(C)CC1 [TCMDC-132535] | 93.82 |
| CCOC(=O)c1c(C)n(-c2ccccc2)c2ccc(OC(=O)c3ccc(S(=O)(=O)N(CC)CC)cc3)cc12 [TCMDC-125723] | 7.356 |
| CCCc1ccc(Cc2cnc3nc(N)nc(N)c3c2C)cc1 [TCMDC-138046] | 5.48 |
| Cc1ccc(C(C#N)c2ccc3c(C(F)(F)F)cc(C(F)(F)F)nc3n2)cc1 (centres unmarked) [TCMDC-123762] | -33.32 |
| CC(C)CNCc1ccc(OCc2cccc(COc3ccc(CNCC(C)C)cc3I)c2)c(I)c1 [TCMDC-137260] | 108.7 |
| O=C(CCn1c2ccccc2c2ccccc21)NN=Cc1ccco1 [TCMDC-125735] | -6.333 |
| Cc1cc(NCC2CCN(CC3CCCCC3)C2)nc(Nc2ccc(Br)cc2)n1 (stereo not drawn) [TCMDC-137024] | -11.33 |
| O=C(NC1CCN(Cc2ccccc2)CC1)c1cc(C(=O)NC2CCN(Cc3ccccc3)CC2)cc(C(=O)NC2CCN(Cc3ccccc3)CC2)c1 [TCMDC-124568] | 67.11 |
| C=C1C(C(=O)OCC)=CN(CC)c2cc(O[C@@H]3CCN(C(=O)OC(C)(C)C)C3)ccc21 [TCMDC-135647] | 15.51 |
| O=C(C=Cc1ccc(Cl)c(Cl)c1)NCCCCCN1CCCC(CCCNC(=O)c2cccs2)C1 (stereo not drawn) [TCMDC-139576] | 12.1 |
